According to PubChem BioAssay (Tox21):
Records with an inconclusive call do not appear. Entries that show only a call come without a potency. Active and inactive are the calls of the source. Calls come from the whole dose curve; as a rule, active = well fitted cell-killing curve with a large enough effect in the repeat runs; inconclusive = weak or mixed curves, or effect the other way; inactive = no such curve, though single readings can be large or run the other way.

Assay: qHTS assay to identify small molecule agonists of the RXR signaling pathway - cell viability counter screen (AID 1159529); note: nearly all actives have a fitted effect of over 50% in size
Conditions: RXR-alpha-bla HEK293T viability, CellTiter-Glo, 16 h; series mostly up to 76.8 µM
From the text: National Center for Advancing Translational Sciences [NCATS]
NIH Chemical Genomics Center [NCGC]
U.S. Environmental Protection Agency [EPA]
National Institutes of Environmental Health Sciences [NIEHS]
National Toxicology Program [NTP]
U.S. Food and Drug Administration [FDA]
The Retinoid X receptor (RXR), a nuclear hormone receptor expressed in liver, spleen, placenta, epidermis, central nervous system. These receptors are able to form homo and heterodimers with other nuclear receptors and due to this heterodimerizing ability, RXR functions as master regulators producing diverse physiological effects. Three subtypes of RXR exist; alpha, beta and gamma. Retinoid X receptor alpha (RXR-alpha) has potential roles in metabolic signaling pathways, skin alopecia, dermal cysts, cardiac development, insulin sensitization etc. Therefore screening environmental chemicals on RXR-alpha signaling can be used for the studies focused on such therapeutic applications. For quantification of RXR-alpha ligands signaling, GeneBLAzer RXR alpha-UAS-bla HEK 293T (Life Technologies, Carlsbad, CA) cells containing a beta-lactamase reporter-gene under control of Retinoid X receptor-alpha response element were used to screen Tox21 10K library. The cytotoxicity of the Tox21 compound library against the RXR-alpha HEK 293T cell line was tested in parallel by measuring cell viability using CellTiter-Glo assay (Promega Corporation, Madison, WI) in the same wells.
Tox21 Assay Protocol Summary:
RXR-alpha HEK 293T cells were dispensed at 2,000 cells/6 uL of assay medium containing 2% charcoal-stripped FBS using a Multidrop Combi (ThermoFisher Scientific, Waltham, MA) dispenser. The assay was performed in black wall/clear-bottom 1536-well plates (Greiner Bio-One North America Inc. Monroe, NC). Tetraoctyl ammonium bromide was used as a positive control in the cytotoxicity screen. After the assay plates were incubated at 37 C and 5% CO2 for 5 hr, 23 nL of compounds dissolved in DMSO, positive control or DMSO only were transferred to the assay plate by a Pintool station (Kalypsys, San Diego, CA). The assay plates were incubated at 37 C and 5% CO2 for 16 hr. One uL of LiveBLAzer B/G FRET substrate (Life Technologies) was added using a Flying Reagent Dispenser (FRD) (Aurora Discovery, San Diego, CA) and the plates were incubated at room temperature for 2 hr. Fluorescence intensity (405 nm excitation, 460/530 nm emission) was measured using an Envision plate reader (PerkinElmer, Shelton, CT). For cytotoxicity, 4 uL/well of CellTiter-Glo reagent was added into the assay plates using an FRD. After 30 min incubation at room temperature, the luminescence intensity was measured using a ViewLux plate reader (PerkinElmer).

| SMILES | Potency | activity change, negative = cytotoxicity |
| --- | --- | --- |
| O=C(CCCN1CCC(n2c(=O)[nH]c3ccccc32)CC1)c1ccc(F)cc1 | inactive |  |
| ClCC(Cl)Cl | inactive |  |
| OCCBr | inactive |  |
| OC(Cn1cncn1)(c1ccc(F)cc1)c1ccccc1F (stereo not given) | inactive |  |
| CS(=O)(=O)c1cc(C(F)(F)F)ccc1C(=O)c1cnoc1C1CC1 | inactive |  |
| O=C(Cc1ccccc1)OCc1ccccc1 | inactive |  |
| CC(C(=O)c1ccccc1)N(C)C (stereo not given) | inactive |  |
| CNC(=O)Oc1c(C(C)(C)C)cc(C)cc1C(C)(C)C | inactive |  |
| COc1cc(OC)nc(Oc2cccc(Oc3nc(OC)cc(OC)n3)c2C(=O)O)n1 | inactive |  |
| CCOP(=S)(OCC)Oc1nc(Cl)n(C(C)C)n1 | inactive |  |
| COCC(=O)N(c1c(C)cccc1C)N1CCOC1=O | inactive |  |
| O=C(O)c1ccc2[nH]cc(CCCCN3CC=C(c4ccccc4)CC3)c2c1 | inactive |  |
| CSc1nc(N=[N+]=[N-])nc(NC(C)C)n1 | inactive |  |
| CC1(C)C(=O)NC(=O)NC1=O | inactive |  |
| Clc1cccc(N2CCNCC2)c1 | inactive |  |
| Cc1cc(C)c(C(=O)P(=O)(C(=O)c2c(C)cc(C)cc2C)c2ccccc2)c(C)c1 | inactive |  |
| O=CNC(N1CCN(C(NC=O)C(Cl)(Cl)Cl)CC1)C(Cl)(Cl)Cl (stereo not given) | inactive |  |
| CC(C)(C)NCC(O)c1cc(Cl)c(N)c(Cl)c1 (stereo not given) | inactive |  |
| COP(=S)(OC)Oc1c(Cl)cc(C)cc1Cl | inactive |  |
| Cc1cnc[nH]1 | inactive |  |

| SMILES | Potency | activity change, negative = cytotoxicity |
| --- | --- | --- |
| O=S(=O)(O)C(F)(F)C(F)(F)C(F)(F)C(F)(F)C(F)(F)C(F)(F)F | inactive |  |
| CCCCP(CCCC)CCCC | inactive |  |
| CCCSC(=O)N(CCC)CCC | inactive |  |
| NC(=O)c1cc([N+](=O)[O-])cc([N+](=O)[O-])c1 | inactive |  |
| CNC(=O)Oc1cccc(C(C)C)c1 | inactive |  |
| C=C(C)CN(CC)c1c([N+](=O)[O-])cc(C(F)(F)F)cc1[N+](=O)[O-] | inactive |  |
| COC(=O)C1=CCCN(C)C1 | inactive |  |
| COC(=O)c1ccccc1S(=O)(=O)NC(=O)Nc1nc(C)cc(C)n1 | inactive |  |
| CC(C)CP(=S)(S)CC(C)C | inactive |  |
| CC(C=O)Cc1ccc2c(c1)OCO2 (stereo not given) | inactive |  |
| CCN(Cc1ccc(Cl)nc1)/C(=C/[N+](=O)[O-])NC | inactive |  |
| CC(C)(C)OC(=O)c1ncn2c1[C@@H]1CCCN1C(=O)c1c(Br)cccc1-2 | inactive |  |
| CC(=O)CCc1ccc2c(c1)OCO2 | inactive |  |
| NC1=NC(=O)C(c2ccccc2)O1 (stereo not given) | inactive |  |
| O=C1c2ccccc2C(=O)c2ccccc21 |  | 3.01% [at 15.8 µM] (inactive) |
| CC(=O)Nc1cc([As](=O)(O)O)ccc1O | inactive |  |
| CC(C)NCC(O)c1ccc(N)c(C#N)c1 (stereo not given) | inactive |  |
| Nc1c(Br)cc([N+](=O)[O-])cc1[N+](=O)[O-] | inactive |  |
| CCCCc1c(C)nc(NCC)[nH]c1=O | inactive |  |
| CCCCN(CCCCO)N=O | inactive |  |
